Among the data in PubChem BioAssay (EPA / NIEHS) are AC50 and outcome values, retold here.

Assay [1] can be described thus: APR_HepG2_CellCycleArrest_24hr: Apredica 24-hour HepG2 Assay for Cell Cycle Arrest (AID 2282905).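 Note: cell cycle arrest scored as ratio of 2N to 4N nuclear DNA content.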 The conditions noted are these: imaging, actives raise or lower the signal. In short, it runs like this: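 HepG2 cells were exposed to compounds at 0.39–200 uM (ten concentrations, duplicate) in 0.5% v/v DMSO for 24 hr. After formaldehyde fixation and Triton permeabilization, Hoechst 33342-stained nuclei were imaged at 20x; DNA content was quantified, with bidirectional fitting against DMSO.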

Assay [2] can be described thus: APR_HepG2_NuclearSize_24hr: Apredica 24-hour HepG2 Assay for Nuclear Size (AID 2282907). Particulars: high-content imaging, actives raise or lower the signal. In short, it runs like this:
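HepG2 human liver cells were exposed for 24 hr to compounds at 0.39–200 uM (ten concentrations, duplicate) in 0.5% v/v DMSO. They were then formaldehyde-fixed, Triton-permeabilized and Hoechst 33342-stained, and nuclear diameter was imaged at 20x. Bidirectional fits were made against DMSO.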

Assay [3] can be described thus: APR_HepG2_CellLoss_24hr: Apredica 24-hour HepG2 Assay for Cell Loss (AID 2282908).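 For AC50: fit in both directions so a hit may be cell loss or gain.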 The conditions noted are these: high-content imaging. In short, it runs like this:
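Compounds were tested at 0.39–200 uM in duplicate with 0.5% v/v DMSO final. Cells were then fixed in 3.7% formaldehyde, Hoechst 33342 nuclei were imaged at 20x by HCS, and cell number was fitted bidirectionally against DMSO.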

A short description of assay [4]: APR_HepG2_MicrotubuleCSK_24hr: Apredica 24-hour HepG2 Assay for Microtubule CSK Stabilty (AID 2282909). Particulars: HepG2 microtubule cytoskeleton imaging, actives raise or lower the signal. In short, it runs like this: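 HepG2 cells exposed 24 h to compounds at 0.39–200 uM (duplicate, 0.5% v/v DMSO final), then fixed, permeabilized and immunostained for alpha-tubulin with Hoechst 33342. Cytoskeleton imaged at 20x; bidirectional fit versus DMSO baseline.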

Assay [5] is described as follows: APR_HepG2_MitoMembPot_24hr: Apredica 24-hour HepG2 Assay for Mitochondrial Membrane Potential (AID 2282911). Particulars: imaging, actives raise or lower the signal. In short, it runs like this: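 Human hepatoma HepG2 cultures received ten compound concentrations up to 200 uM for 24 hr. Membrane-potential dye signal, captured by automated fluorescence microscopy, was scored for gain or loss against DMSO controls.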

The nature of assay [6]: APR_HepG2_MitoMass_24hr: Apredica 24-hour HepG2 Assay for Mitochondrial Mass (AID 2282912). The conditions noted are these: high-content imaging, actives raise or lower the signal. In short, it runs like this:
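Human HepG2 liver cells were exposed for 24 hr to compounds at 0.39–200 uM (duplicates, 0.5% v/v DMSO final). They were stained live with 250 nM MitoTracker Red CMXRos for 30 min, fixed in 3.7% formaldehyde, and imaged by HCS fluorescence; signals were fitted bidirectionally against DMSO.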

Assay [7] is described as follows: APR_HepG2_p53Act_24hr: Apredica 24-hour HepG2 Assay for p53 Activation (AID 2282913).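 Note: p53 protein immunofluorescence averaged per cell in HepG2 with Hoechst nuclei.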 Particulars: high-content imaging, actives raise or lower the signal. In short, it runs like this: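 Automated fluorescence imaging quantifies p53 immunostaining in HepG2 cells after a 24 hr exposure (0.39–200 uM, duplicate, 0.5% DMSO). Nuclei are located by Hoechst 33342 staining.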

Assay [8] is described as follows: APR_HepG2_CellCycleArrest_72hr: Apredica 72-hour HepG2 Assay for Cell Cycle Arrest (AID 2282914). Particulars: high-content imaging, actives raise or lower the signal. In short, it runs like this:
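Cell cycle arrest in HepG2 was scored from nuclear DNA content after 72 hr compound treatment (0.39–200 uM). Activity, either gain or loss, was fitted against the DMSO baseline.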

Assay [9] can be described thus: APR_HepG2_CellLoss_72hr: Apredica 72-hour HepG2 Assay for Cell Loss (AID 2282915). Particulars: high-content imaging. In short, it runs like this: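 Cell number comes from Hoechst 33342-labelled nuclei, imaged at 20x after 3.7% formaldehyde fixation. Dosing was 0.39–200 uM, ten concentrations in duplicate, 0.5% DMSO final, for 72 h. Bidirectional fit relative to DMSO baseline.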

The nature of assay [10]: ACEA_ER_80hr: ACEA Biosciences xCELLigence Real-Time Cell Analysis on Estrogen Receptor Agonism for Proliferation (AID 2282667; active = hit-call score of the fitted dose curve at least 0.9, where 1 is the maximum). The conditions noted are these: T47D proliferation, impedance (xCELLigence), 80 h. In short, it runs like this:
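Cell-growth kinetics were measured by impedance in T47D cells treated continuously with compound (top 100 uM final, 1:4 steps, 8 points). Activity at 80 h was scored as signal gain over the DMSO baseline.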

The nature of assay [11]: APR_HepG2_MitoticArrest_24hr: Apredica 24-hour HepG2 Assay for Mitotic Arrest (AID 2282910). The conditions noted are these: high-content imaging, actives raise or lower the signal. In short, it runs like this: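 Compounds are dosed onto HepG2 cells across ten concentrations up to 200 uM for 24 hr. Cells are then fixed in 3.7% formaldehyde, permeabilised, and labelled for phospho-histone H3 and nuclei; images are scored by cell cycle analysis and fitted bidirectionally relative to DMSO.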

SMILES strings stand for the structures. Results filed as inconclusive are left out. Calls of active or inactive are those of the source. Rule for the calls, unless noted: active = hit-call score of the fitted dose curve at least 0.9, where 1 is the maximum; inactive = score below 0.9.

For `O=C(O)C(F)(F)C(F)(F)C(F)(F)C(F)(F)C(F)(F)C(F)(F)C(F)(F)C(F)(F)F`, the AC50 is 105 µM (active) in [1]; 104 µM (active) in [3]; 107 µM (active) in assay [6]; 114 µM (active) in assay [7]; 110 µM (active) in assay [9]. Moreover, the outcome in assay [2], in assay [4], in assay [5] and in assay [8] was inactive.

On to `Nc1ccc(-c2ccc(N)cc2)cc1`, for which the molecule was classed as inactive in assay [10], in assay [2], in [3], in assay [11], in assay [5] and in assay [6]. The molecule was called inactive in assay [8] and in assay [9]. Further, the AC50 in [1] and in assay [7] was 100 µM (active) in each case.

For `CN(C)CCO`, the result in assay [10], in [1], in assay [3], in assay [4], in [5] and in assay [6] was inactive. Also, the outcome in assay [7], in assay [8] and in assay [9] was inactive.

In the case of `Clc1ccc(Cl)cc1`, the molecule was classed as inactive in [10], in [1], in assay [3], in [5], in [6] and in [7]. Further, the result in assay [8] and in [9] was inactive.

On to `Cc1ccccc1O`, for which the call in [1], in assay [2], in assay [3], in assay [4], in assay [5] and in assay [6] was inactive. Moreover, the molecule was called inactive in assay [7], in [8] and in assay [9].

For `CO/C=C(/C(=O)OC)c1ccccc1COc1cccc(C(F)(F)F)n1`, the AC50 in [10] was 20.2 µM (active); in assay [3] it was 9.73 µM (active); in [11] it was 16.8 µM (active); in assay [5], 16.4 µM (active); in assay [9], 3.39 µM (active). Besides, the molecule was classed as inactive in assay [1], in assay [2], in assay [6], in [7] and in assay [8].

`OCC(O)CO`: the outcome in assay [10] was inactive.

Consider `O=C(O)C(F)(F)C(F)(F)C(F)(F)C(F)(F)C(F)(F)F`, for which the molecule was classed as inactive in assay [10], in [1], in [3], in assay [5], in assay [6] and in assay [7]. The molecule was called inactive in [8] and in assay [9].

Take `O=S(=O)(O)C(F)(F)C(F)(F)C(F)(F)C(F)(F)F`: the result in assay [10], in assay [1], in assay [2], in assay [3], in assay [11] and in assay [5] was inactive. Further, the outcome in assay [6], in assay [7], in assay [8] and in assay [9] was inactive.

What is called AC50 is the midpoint of the concentration-response curve, whichever way the signal moves.
